The text below walks through data of PubChem BioAssay (NCI).

The panel holds about 83,000 compounds, 20% with a hit somewhere; the sample as a whole holds those more often.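 Results are percent growth after 48 hours of single-concentration exposure. 100 means growth as in untreated cells, lower positive values show inhibition; negative values down to -100 show cell death.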 Calls of active or inactive are those of the source. Rule for the calls: active = growth percent below 10; inactive = the rest.

For this test, the system named is A498 renal. Briefly: NCI-60 one-dose screen, 48 h (100 = growth as untreated, 0 = no growth, -100 = all killed). The note with it: 10 µM unless noted.
As to `N#CN1CC[C@H](C(=O)Nc2cc3cc(C(N)=O)ccc3cn2)C1`, the growth is -34.4% (active).

With `O=C1c2c(O)cc(O)cc2-c2c(-c3ccc(O)cc3)oc3cc(O)cc1c23`, the growth is 62.5% (inactive).

For `O=C1/C(=C/c2ccccc2O)N=C2SCCCN12`, the growth was 85.7% (inactive).

`COc1ccc(CN2c3ccccc3Sc3ccccc32)c(C(F)(F)F)c1`: the growth was 4.16% (active).

Consider `COc1ccc(-c2nc(SCC(=O)Nc3ccc(C(=O)/C=C/c4ccc(Cl)cc4)cc3)[nH]c(=O)c2C#N)cc1`, for which the growth is 101% (inactive).

With `COc1ccc2c(c1)CC/C(=C\c1cncc(Br)c1)C2=O`, the growth is 96.5% (inactive).

For the compound `COc1ccc2c(c1)C(=O)/C(=C/c1ccccn1)CC2`, the growth is 120% (inactive).

In the case of `Cc1nc(Nc2ccc(F)c(Cl)c2)sc1C(=O)O`, the growth was -26.2% (active).

With `CCOC(=O)c1sc(Nc2ccc(Cl)cc2)nc1C`, the growth was -32.9% (active).

Regarding `CC(=O)c1cc(C(=O)c2ccc3c(c2)Sc2ccccc2N3)n2ccccc12`, the growth was -11.9% (active).

On to `CC(=O)O[C@H]1C(=O)[C@@]2(C)[C@H]([C@H](OC(=O)c3ccccc3)[C@]3(O)C[C@H](OC(=O)[C@H](OC(=O)CCC(=O)OC4CCC(S/N=C(N)/N=C(\N)N(C)C)CC4)[C@@H](NC(=O)c4ccccc4)c4ccccc4)C(C)=C1C3(C)C)[C@]1(OC(C)=O)CO[C@@H]1C[C@@H]2O` (stereo partly specified), for which the growth was 26.7% (inactive).

Consider `CC(=O)OC[C@H]1O[C@H](OC(C)=O)[C@H](NC(=O)/C=C/CCl)[C@@H](OC(C)=O)[C@@H]1OC(C)=O`, for which the growth was 104% (inactive).

As to `COc1cc(-c2nc(C(=O)NCC(=O)NO)nn2-c2ccc(Cl)cc2)cc(OC)c1OC`, the growth is 110% (inactive).

`C=C1C(=O)O[C@H]2[C@H]1CC/C(COC(=O)NCCc1ccc(OC)c(OC)c1)=C\CC[C@@]1(C)O[C@@H]21`: the growth is 81.3% (inactive).

As for `CC/C=C\C[C@H](O)C/C=C1/C(=O)C=C[C@@]1(C)C/C=C\CCCC(=O)OC`, the growth is 97.3% (inactive).

Consider `Cc1ccc2oc(=O)cc(C3c4ccc([nH]4)C(c4cc(=O)oc5ccc(C)cc45)c4ccc([nH]4)C(c4cc(=O)oc5ccc(C)cc45)c4ccc([nH]4)C(c4cc(=O)oc5ccc(C)cc45)c4ccc3[nH]4)c2c1` (stereo unspecified), for which the growth was -81.1% (active).

As for `COc1cccc2c1C(=O)c1c(O)c3c(c(O)c1C2=O)C[C@](O)(C(=O)CO)C[C@H]3O[C@@H]1C[C@@H](NC(=O)CCCCCN(C)C2(c3ccc(F)cc3)CC3CCC2C3)[C@H](O)[C@@H](C)O1` (stereo partly specified), the growth is 54.6% (inactive).

For `NC(=NCCCC1(c2ccccc2)CCCC1)Nc1ccc(Cl)cc1`, the growth was 83.1% (inactive).

`CCC#CC[C@H](O)C/C=C1/C(=O)C=C[C@@H]1C/C=C\CCCC(=O)OC`: the growth was 95.7% (inactive).

As to `O=c1oc2c(C(F)(F)F)cccc2cc1-c1csc(Nc2ccc(OCCF)cc2)n1`, the growth was -9.67% (active).

As for `CNC(=O)c1cc(Oc2ccc(NC(=O)Nc3ccc(Cl)c(SC)c3)c(F)c2)ccn1`, the growth was 41.3% (inactive).

For `c1ccc2[nH]c(-c3ccc(Nc4nc(N5CCCC5)nc5[nH]ncc45)cc3)nc2c1`, the growth is 94.5% (inactive).

Regarding `CC/C=C\C/C=C\C[C@H]1C/C=C2/C(=O)C=C[C@@H]2C/C=C\CCC(=O)O1`, the growth was 20.7% (inactive).

In the case of `COc1ccc(CN2c3ccccc3Sc3ccccc32)cc1O`, the growth is 76.4% (inactive).

As to `CCOc1ccc(-n2nc(C(=O)Nc3cc(OC)c(OC)c(OC)c3)nc2-c2cc(OC)c(OC)c(OC)c2)cc1`, the growth is 67.3% (inactive).

Turning to `CC/C=C\C[C@H]1C/C=C2/C(=O)C=C[C@H]2C/C=C\CCCC(=O)O1`, the growth is 79.5% (inactive).
